Laboratory results as given in the supplement of paper PMC7366291.
Where a name gives a salt, the structure may show the parent alone. ± gives the standard deviation of the averaged measurements.

What follows are compounds tested on Danio rerio Tg(wt1b:EGFP) embryo, pronephros (assay: pronephric angle neck segment to proximal convoluted tubule (mean of left and right), fold change vs DMSO control; higher = larger pronephric angle). Details: 25 µM; exposure: 24-48 hpf.
Summary of the method: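 Features are reported as fold changes against the mean of same-day DMSO-treated embryos. Before that, values more than 2 SD away from the feature mean were excluded. The embryos, dechorionated Tg(wt1b:EGFP) zebrafish, had been exposed from 24 to 48 hpf at 28.5°C to 25 μM compound in 0.5% DMSO in HEPES-buffered E3 with 0.003% PTU, and distances and angles came from 16 manually set points on maximum projections of dorsal pronephros images in Fiji.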
With `Cc1ccccc1C(OCCN(C)C)c1ccccc1` (stereo unspecified) [Orphenadrine hydrochloride] the “pronephric angle neck segment” value was 1 ± 0.015. For `C#C[C@]1(O)CC[C@H]2[C@@H]3CCc4cc(O)ccc4[C@H]3CC[C@@]21C` [Ethinylestradiol], the “pronephric angle neck segment” value was 1.3 ± 0.015. With `CCCN(CCC)S(=O)(=O)c1ccc(C(=O)O)cc1` [Probenecid] the “pronephric angle neck segment” value was 0.915 ± 0.028. `CCN(CC)CCOCCOC(=O)C1(c2ccccc2)CCCC1` [Carbetapentane citrate] was tested, and the “pronephric angle neck segment” value was 1.06 ± 0.11. In the case of `CCCOc1cc(N)ccc1C(=O)OCCN(CC)CC` [Propoxycaine hydrochloride], the “pronephric angle neck segment” value is reported as 1.01 ± 0.023. For `c1ccc([C@H]2CN3CCSC3=N2)cc1` [Levamisole hydrochloride], the “pronephric angle neck segment” value was 0.979 ± 0.016. In the case of `O=C1OCCN1/N=C/c1ccc([N+](=O)[O-])o1` [Furazolidone], the “pronephric angle neck segment” value is reported as 0.935 ± 0.054. For `O=C(Oc1cccc2cccnc12)c1ccccc1` [Benzoxiquine], the “pronephric angle neck segment” value was 1.1 ± 0.022. With `CN(C)CCC(c1ccccc1)c1ccccn1` (stereo unspecified) [Pheniramine maleate] the “pronephric angle neck segment” value was 0.9206 ± 0.0039. `O=c1[nH]c(=O)n(C2CCCO2)cc1F` (stereo unspecified) [Tegafur] was tested, and the “pronephric angle neck segment” value was 0.991 ± 0.041. With `NC(=O)N1c2ccccc2CC(=O)c2ccccc21` [Oxcarbazepine] the “pronephric angle neck segment” value was 0.9454 ± 0.0088. For `Cc1cc2c(s1)Nc1ccccc1N=C2N1CCN(C)CC1` [Olanzapine], the “pronephric angle neck segment” value was 1.01 ± 0.041. In the case of `Cc1cc(O)c(C(=O)N[C@@H](C(=O)N[C@@H]2C(=O)N3C(C(=O)O)=C(CSc4nnnn4C)CS[C@H]23)c2ccc(O)cc2)cn1` [Cefpiramide], the “pronephric angle neck segment” value is reported as 0.9442 ± 0.0043. In the case of `CC(=O)[C@H]1CC[C@H]2[C@@H]3C[C@H](C)C4=CC(=O)CC[C@]4(C)[C@H]3[C@@H](O)C[C@]12C` [Medrysone], the “pronephric angle neck segment” value is reported as 0.957 ± 0.019. With `CC(=O)OCC(CCn1cnc2cnc(N)nc21)COC(C)=O` [Famciclovir] the “pronephric angle neck segment” value was 0.9775 ± 0.004. In the case of `O=C(O)CCc1nc(-c2ccccc2)c(-c2ccccc2)o1` [Oxaprozin], the “pronephric angle neck segment” value is reported as 1.87 ± 0.14. `Cc1c(NC(=O)c2cccnc2)c(=O)n(-c2ccccc2)n1C` [Nifenazone] was tested, and the “pronephric angle neck segment” value was 1 ± 0.023. `CC(=O)CC(c1ccc([N+](=O)[O-])cc1)c1c(O)c2ccccc2oc1=O` (stereo unspecified) [Acenocoumarol] was tested, and the “pronephric angle neck segment” value was 1.07 ± 0.076. `C=C1C[C@H]2[C@@H]3C=C(C)C4=CC(=O)CC[C@]4(C)[C@H]3CC[C@]2(C)[C@@]1(OC(C)=O)C(C)=O` [Melengestrol acetate] was tested, and the “pronephric angle neck segment” value was 1.02 ± 0.066. In the case of `CN1[C@@H]2CC[C@H]1C[C@@H](OC(=O)c1c[nH]c3ccccc13)C2` [Tropisetron hydrochloride], the “pronephric angle neck segment” value is reported as 1.06 ± 0.067. In the case of `COc1c(N2CCNC(C)C2)c(F)cc2c(=O)c(C(=O)O)cn(C3CC3)c12` (stereo unspecified) [Gatifloxacin], the “pronephric angle neck segment” value is reported as 1 ± 0.04. With `COc1cccc2c1C(=O)c1c(O)c3c(c(O)c1C2=O)C[C@@](O)(C(=O)CO)C[C@@H]3O[C@H]1C[C@H](N)[C@@H](O)[C@H](C)O1` [Epirubicin hydrochloride] the “pronephric angle neck segment” value was 0.963 ± 0.053. In the case of `O=c1[nH]c(=O)n([C@H]2C[C@H](O)[C@@H](CO)O2)cc1F` [Floxuridine], the “pronephric angle neck segment” value is reported as 1.05 ± 0.016. With `CCOc1nc2cccc(C(=O)O)c2n1Cc1ccc(-c2ccccc2-c2nnn[nH]2)cc1` [Candesartan] the “pronephric angle neck segment” value was 1.01 ± 0.019. `CC1CC(OC(=O)C(O)c2ccccc2)CC(C)(C)N1C` (stereo unspecified) [Eucatropine hydrochloride] was tested, and the “pronephric angle neck segment” value was 0.9583 ± 0.0057. In the case of `Oc1c(I)cc(Cl)c2cccnc12` [Clioquinol], the “pronephric angle neck segment” value is reported as 1.59 ± 0.077. For `NS(=O)(=O)c1cc2c(cc1Cl)NCNS2(=O)=O` [Hydrochlorothiazide], the “pronephric angle neck segment” value was 0.937 ± 0.013. For `CC(C)Cc1ccc([C@H](C)C(=O)O)cc1` [S-(+)-ibuprofen], the “pronephric angle neck segment” value was 1.61 ± 0.035. With `COc1cc2nc(N3CCN(C(=O)C4COc5ccccc5O4)CC3)nc(N)c2cc1OC` (stereo unspecified) [Doxazosin mesylate] the “pronephric angle neck segment” value was 1.007 ± 0.003. With `CC(C)(C)NCC(O)c1cc(O)cc(O)c1` (stereo unspecified) [Terbutaline hemisulfate] the “pronephric angle neck segment” value was 1.01 ± 0.039. In the case of `CCOC(=O)C1=C(C)NC(C)=C(C(=O)OC)C1c1cccc(Cl)c1Cl` (stereo unspecified) [Felodipine], the “pronephric angle neck segment” value is reported as 1.44 ± 0.022. `COc1cc(C(=O)NCc2ccc(OCCN(C)C)cc2)cc(OC)c1OC` [Trimethobenzamide hydrochloride] was tested, and the “pronephric angle neck segment” value was 0.9712 ± 0.0027. For `C[C@@H]1NC(=O)NC1=O` [Methylhydantoin-5-(L)], the “pronephric angle neck segment” value was 0.995 ± 0.031. With `C[C@H](CCC(=O)O)[C@H]1CC[C@H]2[C@@H]3[C@H](O)C[C@@H]4C[C@H](O)CC[C@]4(C)[C@H]3CC[C@]12C` [Chenodiol] the “pronephric angle neck segment” value was 1.04 ± 0.13. For `O=C(O)CCCC[C@@H]1SC[C@@H]2NC(=O)N[C@@H]21` [Biotin], the “pronephric angle neck segment” value was 1.02 ± 0.066. With `CCN(CC)CCNC(=O)c1cc(Br)c(N)cc1OC` [Bromopride] the “pronephric angle neck segment” value was 1.02 ± 0.036.
